A number with no mark means an inactive call. For some assays here: Measured potencies and affinities stand elsewhere. The source made the active and inactive calls. Unless noted, the rule behind the calls is not given here.
Columns and labels:
[1] = antimalarial activity against Dd2 strain (AID 2302;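 active = growth inhibition above 50% at the single 2 µM test dose, taken to imply half-maximal potency below 2 µM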;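 note: 0% = DMSO untreated growth and 100% = chloroquine plus artemisinin killed control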); details: P. falciparum Dd2 in RBCs, LDH growth readout, 72 h; at 2 µM; stronger effect = higher value
[2] = HepG2 cytotoxicity, primary screen, cytotoxicity control for P. falciparum antimalarial project, cell-based, ATP luminescence (AID 2303;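 active = inhibition above 50%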;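 note: 0% = DMSO wells and 100% = digitonin-killed cells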); details: HepG2 viability, 24-48 h, at 10 µM, stronger effect = higher value
[3] = target: L-lactate dehydrogenase (Plasmodium falciparum (isolate CDC / Honduras)) (UniProt Q27743); test: PfLDH activity inhibition – cell lysate, 3D7 strain, counter-screen for P. falciparum growth inhibition project (AID 2304);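 note: 0% = vehicle and 100% = reference inhibitor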; details: P. falciparum 3D7 crude extract, LDH APAD/NBT absorbance; at 2 µM; stronger effect = higher value
[4] = inhibition of 3D7 malaria parasite growth – strain 3D7 (AID 2306);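 note: 0% = DMSO wells and 100% = chloroquine plus artemisinin control wells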; details: P. falciparum 3D7 erythrocytic growth, LDH absorbance, 72 h; at 2 µM; stronger effect = higher value
[5] = target: Plasmodium falciparum protein kinase 6 (PK6, PF3D7_1337100) (UniProt Q8IDW1); test: PfPK6 kinase inhibitors, biochemical, TCAMS library (AID 1159586); details: recombinant PfPK6, Kinase-Glo ATP depletion luminescence
[6] = target: Protein kinase 7 (PK7), Plasmodium falciparum 3D7 (PF3D7_0213400) (UniProt Q7YTF7); test: inhibition of Plasmodium PK7 catalytic activity – biochemical, TCAMS antimalarial set, Kinase-Glo luminescence (AID 1159587); details: recombinant PfPK7, Kinase-Glo ATP depletion luminescence
[7] = target: Calcium-dependent protein kinase 4 (Plasmodium falciparum (isolate 3D7)) (UniProt Q8IBS5); test: PfCDPK4 kinase inhibitors, biochemical, TCAMS library (AID 1159588; cut-off not given, nearly all actives have IC50 up to about 0.91 µM); details: recombinant PfCDPK4, Kinase-Glo ATP depletion luminescence
Chain of Calcium-dependent protein kinase 4 (Plasmodium falciparum (isolate 3D7)) (Q8IBS5 whole entry, looked up): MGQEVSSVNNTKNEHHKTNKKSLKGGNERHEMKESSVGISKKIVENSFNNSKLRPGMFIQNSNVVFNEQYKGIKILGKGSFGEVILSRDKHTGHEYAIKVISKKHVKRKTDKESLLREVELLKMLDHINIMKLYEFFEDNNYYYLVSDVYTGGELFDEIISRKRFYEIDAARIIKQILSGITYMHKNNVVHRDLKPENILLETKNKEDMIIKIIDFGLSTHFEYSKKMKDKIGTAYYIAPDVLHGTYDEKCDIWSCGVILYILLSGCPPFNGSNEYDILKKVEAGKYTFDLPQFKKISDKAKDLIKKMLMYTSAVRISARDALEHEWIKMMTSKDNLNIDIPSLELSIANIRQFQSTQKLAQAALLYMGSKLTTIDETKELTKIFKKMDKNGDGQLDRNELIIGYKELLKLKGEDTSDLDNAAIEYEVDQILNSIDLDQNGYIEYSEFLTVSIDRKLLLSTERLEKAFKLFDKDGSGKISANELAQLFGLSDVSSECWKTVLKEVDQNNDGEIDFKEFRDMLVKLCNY

Chain of Plasmodium falciparum protein kinase 6 (PK6, PF3D7_1337100) (Q8IDW1 1-305): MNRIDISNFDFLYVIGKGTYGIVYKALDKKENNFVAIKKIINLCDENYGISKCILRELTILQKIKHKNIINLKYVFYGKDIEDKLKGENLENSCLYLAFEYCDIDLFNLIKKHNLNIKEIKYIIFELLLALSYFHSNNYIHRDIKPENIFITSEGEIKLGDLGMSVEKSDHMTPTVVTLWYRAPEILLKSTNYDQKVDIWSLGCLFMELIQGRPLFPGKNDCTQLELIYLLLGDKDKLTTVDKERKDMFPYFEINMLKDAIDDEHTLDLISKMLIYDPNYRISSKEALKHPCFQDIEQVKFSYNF
Chain of L-lactate dehydrogenase (Plasmodium falciparum (isolate CDC / Honduras)) (Q27743 whole entry, looked up): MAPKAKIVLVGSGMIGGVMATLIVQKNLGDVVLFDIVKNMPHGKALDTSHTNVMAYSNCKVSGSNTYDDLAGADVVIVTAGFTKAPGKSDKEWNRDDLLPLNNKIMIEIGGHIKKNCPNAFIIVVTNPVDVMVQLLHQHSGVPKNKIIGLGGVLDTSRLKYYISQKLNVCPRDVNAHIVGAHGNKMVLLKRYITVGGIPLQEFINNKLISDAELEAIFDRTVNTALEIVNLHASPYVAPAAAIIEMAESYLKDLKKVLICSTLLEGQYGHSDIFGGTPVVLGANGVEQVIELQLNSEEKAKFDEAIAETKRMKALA
Chain of Protein kinase 7 (PK7), Plasmodium falciparum 3D7 (PF3D7_0213400) (Q7YTF7 1-343): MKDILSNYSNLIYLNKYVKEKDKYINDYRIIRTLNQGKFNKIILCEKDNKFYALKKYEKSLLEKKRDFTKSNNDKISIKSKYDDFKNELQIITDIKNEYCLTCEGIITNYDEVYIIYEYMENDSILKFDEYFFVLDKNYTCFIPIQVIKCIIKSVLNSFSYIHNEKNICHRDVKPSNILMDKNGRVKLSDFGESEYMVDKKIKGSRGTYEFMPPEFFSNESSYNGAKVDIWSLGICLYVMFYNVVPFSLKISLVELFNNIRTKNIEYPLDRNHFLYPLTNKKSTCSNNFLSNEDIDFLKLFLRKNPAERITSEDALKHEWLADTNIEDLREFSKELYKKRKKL

SMILES	growth inhibition [1]	inhibition [2]	inhibition [3] [%]	growth inhibition [4]	outcome [5]	outcome [6]	outcome [7]
NS(=O)(=O)CCc1cccc(Nc2nccc(-c3c(-c4cccc(NC(=O)c5c(F)cccc5F)c4)nn4ccccc34)n2)c1	97% (active)	84% (active)	3	98% (active)	inactive	inactive	–
Oc1cccc(Nc2ccnc3cc(-c4ccncc4)ccc23)c1	99% (active)	8%	1	101% (active)	inactive	inactive	inactive
CCn1c(-c2nonc2N)nc2c(-c3cccc(NC(=O)Nc4ccc(C(F)(F)F)cc4)c3)ncc(OCCCN)c21	63% (active)	36%	6	94% (active)	inactive	inactive	–
O=C(NCCCN1CCCCC1)c1cccc(Nc2nccc(Nc3ccc(Oc4ccccc4)cc3)n2)c1	12%	47%	2	96% (active)	inactive	inactive	inactive
Oc1cc(-c2nc(C3(CNCc4ccc(Cl)cc4)CCCCC3)[nH]c2-c2ccncc2)ccc1Cl	99% (active)	35%	2	100% (active)	inactive	inactive	inactive
Cc1cc(F)ccc1-c1nc(Nc2ccncc2)c2ccn(C)c2n1	8%	9%	5	89% (active)	inactive	inactive	inactive
O=C(NCCN1CCCCC1)c1cccc(Nc2nccc(Nc3ccc(Oc4ccccc4)cc3)n2)c1	86% (active)	50% (active)	-2	99% (active)	inactive	inactive	inactive
COc1cc(Nc2nccc(-c3c(-c4cccc(NC(=O)c5c(F)cccc5F)c4)nn4ccccc34)n2)cc(OC)c1OC	98% (active)	74% (active)	4	98% (active)	inactive	inactive	–
CS(=O)(=O)Nc1cccc(-c2cnc3[nH]cc(-c4ccc(CN)cc4)c3c2)c1	95% (active)	27%	2	98% (active)	inactive	inactive	inactive
COc1ccc(-c2cnn3ccc(Nc4cc(OC)c(OC)c(OC)c4)nc23)cc1OC	100% (active)	57% (active)	-4	98% (active)	inactive	inactive	inactive
COc1ccc(CNCC(C)(C)c2nc(-c3ccc(Cl)c(O)c3)c(-c3ccncc3)[nH]2)cc1	99% (active)	76% (active)	1	101% (active)	inactive	inactive	inactive
NS(=O)(=O)c1cccc(Nc2nccc(-c3c(-c4cccc(NC(=O)c5c(F)cccc5F)c4)nn4ccccc34)n2)c1	97% (active)	81% (active)	2	98% (active)	inactive	inactive	–
NCCCNc1nc(Nc2cccc(C(N)=O)c2)c2c(=O)[nH]ccc2n1	49%	9%	-3	99% (active)	inactive	inactive	–
NCCNC(=O)c1ccc(-c2cnc3[nH]cc(-c4ccc(C(N)=O)cc4)c3c2)cc1	98% (active)	2%	-2	99% (active)	–	inactive	inactive
CCn1c(-c2nonc2N)nc2c(-c3cccc(Cl)c3)ncc(OCCCNCc3cnc(C)nc3N)c21	48%	21%	3	93% (active)	inactive	inactive	–
CCn1c(-c2nonc2N)nc2c(-c3cccc(NC(=O)Nc4cccc(Cl)c4)c3)ncc(OCCCN)c21	78% (active)	9%	-1	91% (active)	inactive	inactive	–
Cc1cccc(Nc2nc(NCCCCN)nc3cc[nH]c(=O)c23)c1	97% (active)	34%	0	98% (active)	inactive	inactive	–
CNC(=O)c1ccccc1Nc1nc(Nc2ccc(N3CCN(C)CC3)nc2)ncc1C	50% (active)	75% (active)	4	92% (active)	–	inactive	inactive
COc1ccc(Nc2ncc(C#N)c(Nc3ccccc3C(N)=O)n2)cc1N1CCN(C)CC1	97% (active)	56% (active)	-1	93% (active)	–	inactive	inactive
NCCNS(=O)(=O)c1ccc(-c2ccnc3[nH]c(-c4ccncc4)cc23)cc1	95% (active)	-10%	3	96% (active)	–	inactive	inactive
CCn1c(-c2nonc2N)nc2c(-c3ccccc3)ncc(OCCCCNCCc3ncc[nH]3)c21	42%	34%	-1	92% (active)	inactive	inactive	–
CS(=O)(=O)Cc1ccc(Nc2nccc(N3CCCc4cc(NC(=O)Nc5cccc(C(F)(F)F)c5)ccc43)n2)cc1	99% (active)	46%	-4	102% (active)	–	inactive	inactive
Cc1ccc(Nc2ccnc(Nc3ccc4c(c3)CS(=O)(=O)C4)n2)cc1O	76% (active)	82% (active)	5	102% (active)	–	inactive	inactive

— PubChem BioAssay
